# SNCA expr inh = SNCA gene expression inhibition; HEK-293 SNCA-luciferase knock-in, luminescence, 24 h; Potency, µM (doses to about 57.2 µM), most hits filed as inhibitors; 140,000 tested, 0.17% active; further: nearly all actives have a fitted effect of over 45% in size
# SNCA viab count = counter-screen for SNCA expression inhibitors: cell viability. 150,000 tested, 0.12% active. HEK-293-SNCA-luc viability, GF-AFC fluorescence, 24 h. AID 1671193. Potency, µM (series often up to 57.1 µM), actives largely listed as cytotoxic; further: nearly all actives have a fitted effect of over 30% in size
#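 HEK-293-SNCA-luc cells (1500/well) plated 24 h, then exposed 24 h to a dilution series; GF-AFC added 30 min at 37C, fluorescence 405/540 nm; normalised to medium-only and DMSO wells, Hill fit.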
# IP6K1 inh = IP6K1 kinase inhibition; activity change, % (series mostly up to about 58 µM); Q92551; AID 1645851; IP6K1 kinase, ADP-Glo luminescence, 2 h; hits give low values; 140,000 tested, 0.81% active; in the data active means activity change below about -25%
#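 ADP-Glo luminescence measures ADP made by human IP6K1 during a 2 h RT reaction with ATP/IP6 (mix at 1.3 mM/130 uM); top library doses 57.5 and 19.1 uM final.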
# GPT2 inhibitor = inhibitors of human GPT2 alanine aminotransferase; Recombinant GPT2, coupled pyruvate oxidase/HRP Amplex Red fluorescence; Potency, µM (series often up to 57.7 µM), usual class: inhibitors; 100,000 tested, 0.25% active; AID 1671188; further: nearly all actives have a fitted effect of over 60% in size
# Target sequence (Q8TD30 whole entry, looked up): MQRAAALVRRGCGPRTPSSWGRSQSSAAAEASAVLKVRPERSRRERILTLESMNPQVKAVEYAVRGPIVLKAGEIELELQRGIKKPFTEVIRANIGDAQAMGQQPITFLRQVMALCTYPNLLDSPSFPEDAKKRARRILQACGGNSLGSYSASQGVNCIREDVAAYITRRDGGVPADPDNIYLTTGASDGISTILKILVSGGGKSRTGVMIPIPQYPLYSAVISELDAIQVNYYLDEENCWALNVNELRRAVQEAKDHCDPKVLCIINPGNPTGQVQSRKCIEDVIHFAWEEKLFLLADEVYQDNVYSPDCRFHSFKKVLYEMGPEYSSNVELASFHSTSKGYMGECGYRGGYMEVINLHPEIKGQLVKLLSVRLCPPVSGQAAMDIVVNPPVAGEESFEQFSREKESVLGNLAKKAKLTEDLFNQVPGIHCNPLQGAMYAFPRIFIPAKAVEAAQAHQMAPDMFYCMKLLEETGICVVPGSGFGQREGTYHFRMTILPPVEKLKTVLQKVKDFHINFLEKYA
#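 Recombinant GPT2 (10ng/uL) with 250uM a-KG and 2mM L-alanine, 30 min at room temperature, in HEPES pH 7.5 buffer. Pyruvate detected by pyruvate oxidase/HRP/Amplex Red fluorescence after 30 min in the dark; AOA (50uM) as positive control.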
# IP6K1 inh cnf = human IP6K1 inhibition, confirmatory | shares compounds with IP6K1 inh | recombinant IP6K1 kinase, ADP-Glo luminescence, 2 h | Potency, µM (top dose mostly 49 µM), most hits filed as inhibitors | 1,200 tested, 13% active | AID 1645852; further: nearly all actives have a fitted effect of over 65% in size
# A number is an active result; - = inactive; ? = inconclusive; . = not tested or not shown; [ ] = dose if it differs, or a comment. In the library only some 1% were active in any assay of this set; here they are far more common. Unless noted, the call rests on the fitted dose curve; in most records, active means well fitted curve in the direction sought with a large enough effect; inconclusive means small, poorly fitted or top-dose-only effect, or another doubt; inactive means no such curve, though single readings can be large; an effect the other way counts as inactive or inconclusive.
SMILES,SNCA expr inh,SNCA viab count,IP6K1 inh,GPT2 inhibitor,IP6K1 inh cnf
O=C(C1CCCN(Cc2cccc(-c3cccs3)c2)C1)N1CCN(Cc2ccccc2)CC1 (stereo unspecified),-,-,-,-,.
COc1ccccc1-n1c(=O)c(C(=O)NCCc2ccc(F)cc2)nc2cccnc21,-,-,-,-,.
Cc1ccc(-c2n[nH]c3c2C(c2ccccc2Cl)N(c2ccc(C(=O)O)cc2)C3=O)cc1 (stereo unspecified),?,-,-29,.,-
Cc1ccc(CCNC(=O)CCn2nc(-c3ccc(Cl)cc3)ccc2=O)cc1,-,-,-28.1,.,-
NC(=O)COc1ccc(C(=O)N[C@@H]2CN(Cc3ccccn3)CCC[C@H]2O)cc1,-,-,-,-,.
CSCCNC(=O)c1ccc2nnc(-c3cccc(OC(F)(F)F)c3)n2c1,-,-,-,?,.
CN[C@@H](CO)C(=O)NCc1nc(-c2ccc(C)cc2)c(-c2ccccn2)[nH]1,-,-,-45,-,-
COc1ccc2nc3n(c2c1)[C@@H](CNS(=O)(=O)c1ccc(F)cc1)COC3,-,-,-,-,.
O=C(c1ccccc1F)N1CCC(Cc2nc(-c3ccccc3)n[nH]2)CC1,-,-,-,?,.
COc1ccc(CC(=O)NC2CCN(Cc3cccc(-c4ccc(F)c(F)c4)c3)CC2)cc1,.,.,-,.,.
O=C(C1CCCC1)N1CCC(C(=O)N2CCC(N3Cc4ccccc4C3=O)CC2)CC1,-,-,-,-,.
O=C1c2cnc(-c3cccc(CO)c3)nc2OCCN1c1ccccc1,7.94µM,-,-40.3,-,?
COc1cccc(-c2ccc(CN3CCCC(NC(=O)c4ccc(Cl)nc4)C3)cc2)c1 (stereo unspecified),-,?,-,?,.
Cc1ccccc1N1CCN(C2CCCN(C/C=C/c3ccc(F)cc3)C2)CC1 (stereo unspecified),-,-,-26.8,-,-
CCN(CC)S(=O)(=O)c1ccc2c(c1)N(CC(=O)N1CCN(c3cccc(C(F)(F)F)c3)CC1)C(=O)CO2,-,-,-25,.,-
CC(C)(C)c1ccc(CSC2=Nc3ccccc3C3=NC(CC(=O)NCc4cccs4)C(=O)N23)cc1 (stereo unspecified),-,-,-26.0,.,-
CC(=O)c1cccc(NC(=O)Cn2ccn3nc(-c4ccc(F)cc4)c(CO)c3c2=O)c1,?,-,-30,-,-
COc1ccc(S(=O)(=O)N2CCC3(CC2)CC(N2CCOCC2)CCO3)cc1 (stereo unspecified),-,-,-25.7,-,-
CC[C@H](C)[C@H](N)C(=O)N1CCC2(CCC(=O)N(Cc3ccccc3)C2)CC1,-,?,-39.3,-[11.5 µM],-
Nc1ccc(C(=O)O)c(O)c1,-,-,-74,-,-
CN(C)C(=O)CCc1ccc(CC2CCN(Cc3ccccc3)CC2)cc1,-,-,-,-,.
C[C@]1(CO)C2CC[C@@H](O)[C@@H](CC(=O)NCc3cccs3)[C@]2(C)CC[C@H]1OC(=O)Nc1cccc(F)c1 (stereo partly specified),-,-,-,-,.
Cc1ccc(S(=O)(=O)c2nc(-c3ccccc3)oc2N2CCCCCC2)cc1,-,-,-,.,.
Cc1ccc(/C=C/c2nc3ccccc3[nH]2)cc1,-,-,-41,.,10µM
Cc1cccc(-c2cnc3[nH]cc(CC(N)=O)c3c2)c1,-,-,-32,-,?
SMILES,SNCA expr inh,SNCA viab count,IP6K1 inh,GPT2 inhibitor,IP6K1 inh cnf
Cc1ccc(S(=O)(=O)n2nc(C)c(S(=O)(=O)N3CCCCCC3)c2C)cc1C,-,-,-26.9,.,-
Cc1ccc(-n2[nH]c(C)c(N=Nc3cccc(-c4cccc(C(=O)O)c4)c3O)c2=O)cc1C,-,-,-91,1.9µM,?
O=C(Nc1nc2nc(-c3ccccc3)cc(=O)n2[nH]1)c1ccc(Cl)cc1,-,-,-,.,.
OCCn1cc(-c2cnc3nnn(Cc4ccc5ncccc5c4)c3n2)cn1,-,-,-,?,-
COc1ccc(S(=O)(=O)N(CC(=O)NC(C)c2ccccc2)c2ccc(C)cc2)cc1OC (stereo unspecified),-,-,-32.7,.,?
O=C(Cc1cccc(Cl)c1)N1CCC2(CC1)CC(c1cccc(C(F)(F)F)c1)=NO2,.,.,-,.,.
O=C(O)c1ccccc1O,-,-,-,-,.
Cc1noc(-c2ccc3c(c2)OCO3)c1C(=O)NCCC(c1ccccc1)c1ccccc1,-,-,-,-,.
COc1ccc(-c2ccc(C(=O)N(C)c3ccccc3)cc2)nn1,.,.,-,.,?
O=C(O)CCC(=O)OC[C@@H](NC(=O)C(Cl)Cl)[C@H](O)c1ccc([N+](=O)[O-])cc1,-,-,-,?,.
Cc1cc(C(=O)NC2CCNCC2)c2c(C3CCCN3)noc2n1 (stereo unspecified),-,-,-,-,.
Cc1ccc(C2=Nc3ccccc3NC(c3ccncc3)=N2)cc1,-,-,-30,.,-
COc1ccc(-c2ccc(C(=O)N3CCCC3)c(Cl)c2)nn1,.,.,-69,.,?
O=c1cc(C2=CCOCC2)oc2c(-c3cccc4[nH]ccc34)nccc12,-,?,-25,-,?
CC(=O)NC1CCCN(Cc2cccc(-c3ccc(C)c(Cl)c3)c2)C1 (stereo unspecified),-,-,-,-,.
O=C(NCc1ccc(C(F)(F)F)cc1)C1CCN(C(=O)c2ccc(-c3cncnc3)cc2)CC1,.,.,-,.,.

# Screening results deposited in PubChem by National Center for Advancing Translational Sciences (NCATS).
